Experimental findings from paper PMC4336329 (PLoS ONE, 2015) are described below.

About 14,000 (4.5%) of roughly 310,000 compounds showed an effect of 50% or more. Effects have a minus sign here. For the sample, strong results were picked, then their nearest neighbours and some compounds at random.
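Also: peak tail current of the secondary pulse compared with the same well before compound.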

The target in the assay is human ether-à-go-go-related gene (hERG) potassium channel (human, UniProt Q12809). The assay is described as follows: primary screen, population patch clamp on CHO cells stably expressing hERG; higher = less effect of the substance.
Sequence of human ether-à-go-go-related gene (hERG) potassium channel (Q12809 whole entry, looked up): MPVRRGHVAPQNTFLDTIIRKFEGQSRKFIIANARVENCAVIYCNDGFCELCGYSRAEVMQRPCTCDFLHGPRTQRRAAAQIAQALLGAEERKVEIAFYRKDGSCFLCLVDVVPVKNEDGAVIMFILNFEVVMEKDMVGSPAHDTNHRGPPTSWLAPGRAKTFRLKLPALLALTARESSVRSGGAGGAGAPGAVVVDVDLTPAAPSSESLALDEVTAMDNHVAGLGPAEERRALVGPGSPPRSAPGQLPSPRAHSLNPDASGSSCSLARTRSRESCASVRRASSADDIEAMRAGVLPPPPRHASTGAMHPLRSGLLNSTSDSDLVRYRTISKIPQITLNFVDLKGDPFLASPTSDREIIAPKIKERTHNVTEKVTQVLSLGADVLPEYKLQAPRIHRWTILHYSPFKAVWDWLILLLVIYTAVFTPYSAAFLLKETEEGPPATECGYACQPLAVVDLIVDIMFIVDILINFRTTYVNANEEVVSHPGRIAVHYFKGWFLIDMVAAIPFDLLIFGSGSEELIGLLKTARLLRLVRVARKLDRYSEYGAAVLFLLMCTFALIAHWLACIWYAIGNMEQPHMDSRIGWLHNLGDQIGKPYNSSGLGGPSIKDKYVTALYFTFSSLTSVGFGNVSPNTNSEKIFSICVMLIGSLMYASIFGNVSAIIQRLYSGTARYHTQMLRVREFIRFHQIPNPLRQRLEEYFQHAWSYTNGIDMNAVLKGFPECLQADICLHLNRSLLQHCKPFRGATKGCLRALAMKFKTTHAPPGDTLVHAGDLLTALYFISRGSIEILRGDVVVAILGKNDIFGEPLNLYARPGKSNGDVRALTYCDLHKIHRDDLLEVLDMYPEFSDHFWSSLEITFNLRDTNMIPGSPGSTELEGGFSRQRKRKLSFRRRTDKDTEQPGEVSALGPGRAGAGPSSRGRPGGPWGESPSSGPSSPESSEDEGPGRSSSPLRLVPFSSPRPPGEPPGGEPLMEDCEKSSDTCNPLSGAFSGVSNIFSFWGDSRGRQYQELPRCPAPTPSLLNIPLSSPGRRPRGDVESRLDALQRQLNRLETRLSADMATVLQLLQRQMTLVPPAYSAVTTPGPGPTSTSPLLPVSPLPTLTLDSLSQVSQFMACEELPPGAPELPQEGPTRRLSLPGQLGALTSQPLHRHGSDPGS
Regarding `O=C1CCCCCN1Sc1ccccc1`, the “hERG current change (%, negative = inhibition) at 10uM” value is reported as 12%.
Then `CCOCCCNC(=O)C(c1ccc(OC)cc1)N(Cc1ccc2c(c1)OCO2)C(=O)c1cnccn1` (centres unmarked), with 8.96%.
For `CCn1c(SC/C=C/c2ccccc2)nnc1-c1cnccn1`, the “hERG current change (%, negative = inhibition) at 10uM” value is listed as -14.7%.
For the compound `O=C1CCN(Cc2ccccc2)CCN1[C@H](COc1ccccc1)Cc1ccccc1`, the “hERG current change (%, negative = inhibition) at 10uM” value was -56.4%.
Then `CC(NC(=O)/C=C/c1cnc2ccccc2n1)C12CC3CC(CC(C3)C1)C2` (centres unmarked), with -10.1%.
Then `CCCCc1cc(=O)oc2cc(OCC(=O)NC3CCN(Cc4ccccc4)CC3)ccc12`, with -61.1%; and `CSc1ccc(NC(=O)N2CCC(C(=O)c3ccc(F)cc3)CC2)cc1`, with -40.9%.
With `CC(C)(C)c1ccccc1OCC(=O)NCCC(=O)O`, the “hERG current change (%, negative = inhibition) at 10uM” value is on record as -7.3%.
Then `CCOc1ccccc1CN1CCN(Cc2cccc3nonc23)CC1CCO` (centres unmarked), with -73.3%; and `CCOC(=O)C1CCCN(c2nc3ccccc3nc2NS(=O)(=O)c2ccc(C)cc2)C1` (centres unmarked), with -44.8%.
Then `COc1ccccc1C1=NCc2nnc(C)n2-c2ccc(Cl)cc21`, with 3.01%; and `COc1cccc(C2CC(c3cccc(OC)c3)n3nc(N)nc3N2)c1` (centres unmarked), with -4.11%.
Then `O=C(COC(=O)c1c2c(nc3ccccc13)CCCC2)Nc1ccc2c(c1)OCO2`, with 3.1%; and `COc1cc(C(=O)NC2CCCC2)c(Br)c(OC)c1OC`, with 7.61%.
Regarding `O=C(c1cc2ccccc2o1)N1CCCC1`, the “hERG current change (%, negative = inhibition) at 10uM” value is on record as 10.8%.
Then `CN1CCN(NC(=O)/C=C/c2cccc(Cl)c2)CC1`, with -6.09%.
Then `CCN(CC(=O)NC(=O)Nc1ccccc1F)Cc1ccccc1`, with 12.4%; and `CCCn1c(NC(=O)c2ccco2)nc2ccccc21`, with 9.09%; and `CCN(CC)CCP(=O)(c1ccccc1)c1ccccc1`, with -15.2%.
For the compound `O=C(NCCO)C(=O)NCC1OCCCN1S(=O)(=O)c1cc(F)ccc1F` (centres unmarked), the “hERG current change (%, negative = inhibition) at 10uM” value was determined as 13.6%.
Then `Cc1ccc2nc(SCC(=O)N3c4ccccc4CC3C)c(C)cc2c1` (centres unmarked), with 7.54%.
Then `COCC(=O)N1CCCC(N(C)CCc2ccc(OC)c(OC)c2)C1` (centres unmarked), with 8.28%; and `O=C(C[n+]1cccc(NC(=O)c2ccccc2)c1)c1ccc(NC(=O)c2ccccc2)cc1.[Br-]`, with 1.37%.
In the case of `O=C(Nc1ccccc1)/C(=C\c1ccc(F)cc1)NC(=O)c1ccco1`, the “hERG current change (%, negative = inhibition) at 10uM” value was 3.87%.
Then `O=C(CN1C(=O)S/C(=C\c2ccc(Cl)cc2)C1=O)NCCCn1ccnc1`, with -68.2%.
Then `CCOc1ccc(-n2c(SCC(=O)NC)nnc2-c2ccco2)cc1`, with -27.5%; and `C/C(=N\O)c1ccc2c3ccccc3n(C)c2c1`, with 25.3%; and `O=c1c2cc(F)ccc2[nH]c(=S)n1CCCN1CCOCC1`, with -3.61%.
Then `Cc1ccc(NC(=O)C(=O)NCC2CCN(C(=O)c3cccc([N+](=O)[O-])c3)CC2)cc1`, with -16.5%; and `CCN(CC)c1ccc(CN2CC=C(c3ccc(F)cc3)CC2)cc1`, with -78.4%.
As for `CC(C)CNC(=S)N1CCC(C(=O)c2ccc(F)cc2)CC1`, the “hERG current change (%, negative = inhibition) at 10uM” value is recorded as -61.4%.
Then `O=C(OCC(=O)c1ccc(Cl)s1)c1ccc(CO)cc1`, with -2.65%.
As for `O=C(Nc1ccccc1-c1nnn(CC(=O)N2CCCc3ccccc32)n1)c1ccc(Cl)cc1`, the “hERG current change (%, negative = inhibition) at 10uM” value is on record as 8.92%.
Then `O/C(=C\c1ccc2ccccc2n1)c1ccc(O)cc1O`, with 4.33%; and `COC(=O)CSc1nnc(SCc2ccccc2)s1`, with 7.89%.
Then `CNCc1ccc(OCc2ccccc2)c(OC)c1`, with 0.71%.
Then `O=C(CCc1ccccc1)NCC(c1ccco1)N1CCc2ccccc21` (centres unmarked), with -56.2%.
Turning to `O=C(CN1CCN(c2ccccn2)CC1)Nc1ccccc1F`, the “hERG current change (%, negative = inhibition) at 10uM” value is recorded as 1.45%.
Then `Cc1ccc(S(=O)(=O)N2CCCCC2)cc1NC(=O)COC(=O)C1CC2C=CC1C2` (centres unmarked), with -62%; and `CCCC1=Nc2cc(C(=O)NCCN3CCCC3)ccc2Sc2ccccc21`, with -21.2%; and `COC(=O)Nc1nn(-c2ccc(C)cc2)c(=O)c(C#N)c1C`, with 11.2%.
With `O=c1c2[nH]c3ccc(F)cc3c2ncn1CCCN1CCOCC1`, the “hERG current change (%, negative = inhibition) at 10uM” value is reported as -31.3%.
Then `CC(C)CC1(C)N=C(c2ccccc2)C(=S)N1` (centres unmarked), with 8.32%; and `O=Cc1ccc(-n2nncc2-c2ccc([N+](=O)[O-])cc2)cc1`, with -67.3%; and `O=C(CCCn1c(=O)c2sccc2n(Cc2ccc(F)cc2)c1=O)NCc1ccco1`, with -30.2%.
Then `O=C(NC1CCN(Cc2ccccc2)CC1)c1ccc(CS(=O)c2ccc(F)cc2)o1` (centres unmarked), with -22.4%; and `CCOC(=O)C1(Cc2cccc(OC)c2)CCN(Cc2cc(OC)ccc2OC)CC1`, with -67.2%; and `CCCCNC(=O)c1cccc(NC(=O)C(=O)c2ccccc2NC(C)=O)c1`, with -19.1%.
`CC1(C)CC(N2CCN(c3ccccc3)CC2)=CC(=[N+]2CCCC2)C1.[I-]`: the “hERG current change (%, negative = inhibition) at 10uM” value is listed as -15.3%.
Then `CCN(CC)CCNC(=O)C(=O)Nc1ccc2c(c1)N(S(=O)(=O)c1cccs1)CCC2`, with -78.2%; and `OC1CCCN(CC(O)COC(c2ccccc2)c2ccccc2)C1` (centres unmarked), with -18%; and `Cc1cccc(C(=O)N2CCC(n3nnc4cc(F)ccc43)CC2)c1`, with -34.8%.
Then `CC(=O)Nc1ccc(S(=O)(=O)NC(C)c2ccccc2)cc1` (centres unmarked), with 13.2%; and `Cc1noc(C)c1C(=O)NC(C)C1CCCO1` (centres unmarked), with 3.08%; and `O=C(CN1CCN(CC(=O)Nc2cccc(F)c2)CC1)NCC1(N2CCOCC2)CCCCC1`, with -27%.
Then `COc1ccccc1N1CCN(C2CCN(C(=O)COc3cccc(C)c3)CC2)CC1.O=C(O)C(=O)O`, with -67.8%.
On to `O=C(N/N=C/c1ccncc1)c1ccc(COc2cccc3cccnc23)cc1`, for which the “hERG current change (%, negative = inhibition) at 10uM” value is on record as -45.6%.
Then `O=C(Nc1ccccc1N1CCCCC1)c1cc(S(=O)(=O)N2CCOCC2)ccc1Cl`, with -4.01%; and `Cc1ccc(CNc2cc(C(=O)O)ccc2C)s1`, with 19.2%; and `Cc1cccc(NC(=O)c2ccc3nc(N4CCOCC4)sc3c2)c1C`, with -34.7%.
Then `COc1cccc(CNC(=O)c2ccc(Cl)c(S(=O)(=O)N3CCOCC3)c2)c1`, with -19.5%.
Then `CNC(=O)C(=O)NCC1CCCN1S(=O)(=O)c1cccs1` (centres unmarked), with 12.4%; and `O=C(CNC(=O)c1ccc(Cl)cc1)c1ccc(Cl)cc1`, with 7.28%.
With `COc1ccc(CN2CCN(CC3CC3)CC2CCO)c(C)c1C` (centres unmarked), the “hERG current change (%, negative = inhibition) at 10uM” value was determined as -0.714%.
In the case of `OC(COC(c1ccccc1)c1ccccc1)CN1CCc2ccccc2C1` (centres unmarked), the “hERG current change (%, negative = inhibition) at 10uM” value is listed as -76.9%.
Then `CCOC(=O)CSc1nnc(-c2cccs2)n1-c1ccccc1`, with -42.8%.
As for `COc1ccc(OC)c(/C=N\NC(=O)c2ccc(COc3ccc(C)cc3[N+](=O)[O-])o2)c1`, the “hERG current change (%, negative = inhibition) at 10uM” value was 16.2%.
Then `COc1cc(CCN2C(=O)N[C@@H](CCc3ccccc3)C(C(C)=O)=C2C)cc(OC)c1OC`, with -12.6%; and `O=C(CSc1ncccn1)Nc1ncc(C(F)(F)F)cc1Cl`, with 47.2%.
As for `N#CC1(c2nc3ccccc3[nH]2)CC1c1ccc2c(c1)OCO2` (centres unmarked), the “hERG current change (%, negative = inhibition) at 10uM” value is on record as 0.101%.
Then `O=C(Oc1ccc(F)cc1)c1ccc2c(=O)n3c(nc2c1)CCC3`, with -21.6%; and `CCCc1cc(-c2ccc3c(c2)COc2c4ccccc4nn2-3)on1`, with -21.4%.
Then `O=C(COC(=O)c1ccc(O)cc1)NCC1COc2ccccc2O1` (centres unmarked), with -3.35%; and `COc1ccc(C(=O)N(Cc2ccco2)Cc2cccs2)c(O)c1`, with -6.63%; and `CCOc1ccc(N(C)S(=O)(=O)c2ccc(C)c(C(=O)NCc3ccccc3OC)c2)cc1`, with -6.23%.
With `Cc1ccc(C)c(CN2CCC(CNC(=O)CCc3nnc4ccc(N5CCCCC5)nn34)CC2)c1`, the “hERG current change (%, negative = inhibition) at 10uM” value is listed as -30.3%.
Then `Cc1cccc(NC(=S)NCCc2c[nH]c3ccccc23)c1`, with -4.25%; and `O=C(Nc1nc2ccc(Cl)cc2s1)c1ccc(Br)o1`, with 4.25%; and `COc1ccc(NC(=O)C2CC(=O)N(Cc3ccco3)C2)cc1Cl` (centres unmarked), with -4.14%.
For the compound `Cc1oc2c(C)c3oc(=O)c(CCC(=O)NCCCn4ccnc4)c(C)c3cc2c1C`, the “hERG current change (%, negative = inhibition) at 10uM” value came to -35.9%.
Then `O=C(CSc1nnc(COc2cccc3cccnc23)o1)N1CCN(C(=O)c2ccco2)CC1`, with 0.452%; and `C=C(C)Cn1c(SCCN2CCOCC2)nc2c1c(=O)[nH]c(=O)n2C`, with -4.61%.
Then `O=C(O)CSCC(=O)N1CCN(c2ccnc3cc(Cl)ccc23)CC1`, with 9.15%.
Then `CCCCCCCn1c2c(c(=N)c3ccccc31)CCC2.I`, with -81.4%; and `Cc1cc(C)c(S(=O)(=O)NCCOc2ccccc2)c(C)c1-n1cnnn1`, with 7.74%.
Regarding `CC1CCN(CCOc2ccc(C(=O)c3ccccc3)cc2)CC1.O=C(O)C(=O)O`, the “hERG current change (%, negative = inhibition) at 10uM” value is recorded as -47.5%.
Then `CCN(CC)CCCNC(=O)c1cc(-c2ccccc2)c(N2CCCCC2)s1`, with -51.7%; and `CNS(=O)(=O)c1cc(O)c2c(S(=O)(=O)NC)cccc2c1`, with 11%; and `CCCn1c(N)c(N(CCOC)C(=O)c2ccc(N(C)S(=O)(=O)c3ccc(C)cc3)cc2)c(=O)[nH]c1=O`, with 7.32%.
